DRD3 antagonist – antagonists of human D3 dopamine receptor; max response, negative = inhibition, %; D3R cells, DiscoveRx beta-arrestin luminescence, antagonist mode; stronger effect = lower value; P35462; AID 652054; 2.5% of 360,000 active; in the data active means max response below about -50%; inconclusive means no clear call, values can overlap the other calls; further: on the % scale 0 is the no-effect control and ±100 the full control effect
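Cells plated overnight at 1500 cells/well, then exposed to library compounds with dopamine controls for 90 minutes at 37 degrees C. DiscoveRx reagent added for 30–60 minutes at room temperature; luminescence read, quantitative HTS format.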
B2AR arrestin – agonists driving beta-arrestin recruitment to human beta2-adrenergic receptor | beta-arrestin recruitment to beta2AR, cell-based reporter | P07550 | AID 492947 | Potency, µM (series often up to 46.1 µM), for the others: at the top dose activation, most hits filed as activators | 0.02% of 330,000 active;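 further: potency means the concentration at half of the fitted maximal effect; 0% = DMSO controls and full agonism = EC100 isoproterenol or metaproterenol; nearly all actives have a fitted effect of over 65% in size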
BRCA1 expr up – increases BRCA1 expression | 1.1% of 380,000 active | Potency, µM (highest dose often 46.1 µM), inactives show at the highest dose activation, usual class: activators | MCF7-BRCA1-FFLuc reporter, luminescence, 48 h; response scale: scaled: vehicle 0%, 10 µM genistein 100% | AID 624202; further: potency means the concentration at half of the fitted maximal effect; nearly all actives have a fitted effect of over 80% in size
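MCF7-BRCA1-FFLuc, 2000 cells/well; 2 h attach, 37 °C/5% CO2; compound 48 h; luciferase substrate 15 min; luminescence end-point. Norm. to genistein 10 microM max activation and DMSO; concentration-response curves fitted.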
RGS4 inhibitor – human RGS4 inhibition | P49798 | Transcreener GDP fluorescence polarization, RGS4-accelerated GTP hydrolysis | Potency, µM (series often up to 114 µM), inactives show at the top dose activity change, negative = inhibition, usual class: inhibitors | 0.039% of 390,000 active; further: potency means the concentration at half of the fitted maximal effect; on the % scale 0 is the no-effect control and ±100 the full control effect; nearly all actives have a fitted effect of over 75% in size
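MLSMR compounds (23 nl, pin-transferred) preincubated 10 min at room temperature with a 500nM (2x) first reagent, then RGS4 at 900nM (2x) plus Transcreener GDP mix added; fluorescence polarization (620/688 nm) read before and after 90 min at 30 °C.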
PTHR1 ag – activates the human parathyroid hormone receptor PTHR1; Potency, µM (series often up to 115 µM), without a hit: at the top dose activation, actives largely listed as activators; AID 743266; 0.075% of 410,000 active; HEK293 GP2 PTHR1 cells, GloSensor cAMP luminescence, 1 h; further: potency means the concentration at half of the fitted maximal effect; nearly all actives have a fitted effect of over 55% in size
Target sequence (Q03431 whole entry, looked up): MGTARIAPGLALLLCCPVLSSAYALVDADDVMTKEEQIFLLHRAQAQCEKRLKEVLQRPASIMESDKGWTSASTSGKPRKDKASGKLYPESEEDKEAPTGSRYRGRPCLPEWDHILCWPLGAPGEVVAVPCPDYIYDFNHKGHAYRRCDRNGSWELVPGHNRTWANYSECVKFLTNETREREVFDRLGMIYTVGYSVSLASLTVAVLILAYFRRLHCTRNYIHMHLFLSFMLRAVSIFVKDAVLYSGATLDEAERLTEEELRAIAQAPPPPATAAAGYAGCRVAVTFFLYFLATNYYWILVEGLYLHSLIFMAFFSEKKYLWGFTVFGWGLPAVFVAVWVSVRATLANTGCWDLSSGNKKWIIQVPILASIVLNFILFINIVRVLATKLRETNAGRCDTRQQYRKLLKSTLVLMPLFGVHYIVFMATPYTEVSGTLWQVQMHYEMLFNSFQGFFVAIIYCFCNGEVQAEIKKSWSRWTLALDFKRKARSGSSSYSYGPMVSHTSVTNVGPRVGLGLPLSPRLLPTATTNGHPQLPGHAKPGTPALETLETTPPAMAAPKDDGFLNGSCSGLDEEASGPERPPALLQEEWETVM
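HEK-293-derived GP2 cells expressing PTHR1 and a GloSensor cAMP reporter, 3,000/well, plated overnight, given luciferin plus IBMX (each 0.5 mM as added) for 1 h at 37 °C, then compound for 1 h at 37 °C. Luminescence was read after 15 min at room temperature.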
DRD3 agonist – D3 dopamine receptor (human) agonism; P35462; D3R DiscoveRx beta-arrestin cells, luminescence, 90 min; max activation, %; 0.58% of 410,000 active; AID 652048; in the data active means max activation above about 30%; further: 0% is about no effect
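Cells at 1500/well, incubated overnight, then treated with pinned compounds (dopamine as control) for 90 min at 37 degrees C. DiscoveRx reagent added for 30 - 60 minutes at room temperature; luminescence read.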
* = called active by the depositor; i = inactive; ? = inconclusive; / = no result shown; ! = not active in a repeat; [ ] = another dose, or the depositor's remark. Only some compounds are listed: those with a hit (about 3.7% of all), similar ones and a draw of the others. Unless noted, the call rests on the fitted dose curve; in most records, active means well fitted curve in the direction sought with a large enough effect; inconclusive means small, poorly fitted or top-dose-only effect, or another doubt; inactive means no such curve, though single readings can be large; an effect the other way counts as inactive or inconclusive.

SMILES	DRD3 antagonist	B2AR arrestin	BRCA1 expr up	RGS4 inhibitor	PTHR1 ag	DRD3 agonist
CC(=O)c1ccc(NC(=S)Nc2ccc3cn[nH]c3c2)cc1	3.4	-0.3%	6.31µM*	-45.7%	i	0.3
NS(=O)(=O)c1ccc(N=NN2CCCCC2)cc1	0.1	-0.8%	10µM*	6.6%	i	4.4
CC(C)=CCc1c2c(c3occ(-c4ccc(O)cc4)c(=O)c3c1O)C=CC(C)(C)O2	35.6	-0.7%	-84.6%	8.8%	-48.2%	69.3*
COc1ccc(C(C)(NC(C)=O)c2nc(-c3ccc(F)c(Cl)c3)cs2)cc1 (stereo not drawn)	22.7	/	-12.6%	/	-14.7%	5.8
Cc1cc(C)nc(NS(=O)(=O)c2ccc(NC(=S)NC(=O)c3cccnc3)cc2)n1	?	-2.7%	-35.8%	-27.2%	5.9%	-13.4
Cc1cccc(S(=O)(=O)N2C[C@@H](O)COC[C@@H]3O[C@H](CC(=O)NCCCN4CCOCC4)CC[C@H]32)c1	-8.5	/	/	/	i	0.5
COc1ccc(CNC(=O)CCc2nc3cccnc3n2Cc2ccccc2)cc1	/	/	/	5.3%	9.8%	-4.0
CNc1nnc(-c2cc3cc(Cl)ccc3oc2=O)s1	-8.3	-0.3%	10µM*	?	-22.5%[57.5 µM]	1.0
Cc1nc2ccn(Cc3cccnc3)c(=O)c2cc1C(=O)Nc1ccc(OC(F)(F)F)cc1	/	/	/	-8.0%	-2.2%	0.4
COc1ccc(C(NC(=O)C2CCN(Cc3ccc(Oc4ccccc4)cc3)CC2)c2ccccc2C)cn1 (stereo not drawn)	-79.1*	/	-5.3%	/	-5.3%	-15.1
c1ccc(CN2CCN(Cc3cn4cccnc4n3)CC2)cc1	-13.8	0.9%	-13.6%	5.3%	i	-10.4
COc1ccc(-c2csc(N(CCc3ccc(OC)c(OC)c3)C(=O)COc3ccccc3)n2)cc1	36.4	-0.5%	-36.6%	-21.6%	i	20.3
COc1cccc(CNc2cnc3ccccc3c2)c1O	22.7	-1.0%	?	10.9%	-9.1%[57.5 µM]	12.9
c1ccc2c(c1)NC1(CCCCCC1)n1c-2nc2ccccc21	12.6	-0.2%	2.82µM*	21.9%	i	-11.5
O=C(CS(=O)(=O)c1cccc2nsnc12)Nc1ccccc1	/	/	14.5%	-48.7%	-37.4%	3.1
COc1ccc(CN2C3CCCC2CC(NC(=O)Nc2ccccc2)C3)cc1 (stereo not drawn)	-63.8*	-0.2%	11.0%	9.8%	i	-6.9
COc1cc(/C=c2\[nH]c(=O)/c(=C/c3cc(OC)c(OC)c(OC)c3)[nH]c2=O)cc(OC)c1OC	/	/	11.7%	/	/	/
CC(/C=N/NC(=O)Cc1cccs1)=C\c1ccccc1	-0.8	?	?	-18.2%	i	7.9
COc1ccc(-c2c(C)nn(-c3ccccc3)c2N)cc1	16.8	-0.3%	11.2µM*	-2.3%	-15.0%	-8.8
COc1ccccc1Cc1c(-c2ccc(C#N)cc2)nc2ccc(Br)cn12	?	/	4.9%	/	?	-13.7
Nc1ccn([C@@H]2O[C@H](C(=O)NCCCN3CCCC3=O)[C@@H](O)[C@H]2O)c(=O)n1	-6.4	/	6.0%	/	-9.4%	-3.8
CN(Cc1nccs1)C(=O)c1ccc2nc(Cc3ccccc3F)oc2c1	0.8	0.3%	3.16µM*	19.7%	-29.4%	3.2
Cc1ccc2cc3cc(C(=O)NC4CCCCC4)oc3nc2c1	6.5	0.4%	3.98µM*	-12.9%	-36.6%	0.2
CC1(OC(=O)C2CCCC2)C(=O)C=C2C=C(c3ccsc3)N(C3CC3)C=C2C1=O (stereo not drawn)	-63.7*	0.5%	-15.3%	-13.7%	19.8%	0.3
CN(Cc1cccs1)S(=O)(=O)c1ccc(Cl)cc1F	-10.7	0.2%	-5.9%	17.7%	-1.2%	-3.5
SMILES	DRD3 antagonist	B2AR arrestin	BRCA1 expr up	RGS4 inhibitor	PTHR1 ag	DRD3 agonist
CNCCOc1ccccc1C(C)(C)C	-54.1*	-0.3%	-0.2%	-23.6%	-2.5%[57.5 µM]	-61.1
COc1ccc(/C=C2\Cc3ccccc3C2=O)cc1OC	5.9	-0.5%	35.0%	-7.6%	-25.1%	0.8
Clc1ccc(C2CSc3c4ncnc-4ncn32)cc1 (stereo not drawn)	1.5	-0.8%	2.0%	16.2%	-22.6%	3.8
CCCN(CCC)CCCNC(=O)c1ccc2c(c1)N(CC)C(=O)c1ccccc1S2=O (stereo not drawn)	-93.4*	-0.1%	-0.2%	-17.9%	i	-4.6
CCOC(=O)c1c(/N=C/c2cc(C)ccc2O)sc2c1CCN(C)C2	-54.0*	0.2%	-3.3%	-0.5%	i	-34.8
CC[C@H](C)C(C(=O)N1CCN(C(=O)OC(C)(C)C)CC1)n1cc(C(Cc2ccc(O)cc2)NC(=O)OC(C)(C)C)nn1 (stereo partly drawn)	72.8	-0.3%	-60.3%	-19.3%	i	52.3*
CC1=C(C(=O)N(C(C)C)C(C)C)CC(CC(=O)NCCCN(C)C)C(=O)N1CCCN1CCCC1=O (stereo not drawn)	24.4	/	10.4%	/	-9.4%	6.6
CC(C)(CN1CCN(Cc2ccccc2)CC1)NS(=O)(=O)c1ccccc1	-51.9*	0.5%	-26.3%	-9.5%	i	-20.3
O=C1CC(Sc2ncccn2)C(=O)N1c1ccccc1 (stereo not drawn)	3.7	-0.6%	10.9%	-2.5%	i	4.2
Fc1ccc(C2Nc3cccc4cccc(c34)N2)cc1	-74.9*	-0.1%	-48.2%	-27.8%	i	-3.6
CCN(Cc1ccccc1)S(=O)(=O)c1ccc(C(=O)Nc2nnc(-c3ccccc3OC)o2)cc1	-85.9*	0.2%	-62.9%	-17.3%[11.4 µM]	-7.4%[57.5 µM]	8.6
CCOC(=O)c1ccc(-c2c(-c3ccc4c(c3)OCO4)noc2C)cc1F	15.6	-0.7%	10.0%	11.6%	-25.7%	-13.2
NC(=O)CC(NC(=O)c1ccccc1)c1ccc(N2CCC(Br)CC2)c([N+](=O)[O-])c1 (stereo not drawn)	0.0	-0.4%	-14.0%	-20.6%	-31.4%	12.9
O=C(COc1cccc(Cl)c1Cl)Nc1ccc2c(c1)CCC2	20.7	0.2%	-5.6%	-22.4%	-19.4%	7.0
c1coc(-c2ccc3ncnc(NCc4cccs4)c3c2)c1	/	-0.4%	/	/	/	/
Cc1nc(-c2ccc(F)cc2)sc1CCNC(=O)C(=O)Nc1ccc2c(c1)OCO2	/	/	/	-3.7%	-47.8%	0.5
Cc1ccccc1CN1C(=O)c2ccccc2S(=O)c2ccc(C(=O)NCc3ccc(Cl)cc3)cc21 (stereo not drawn)	/	/	/	-9.7%	i	-3.2
Cc1ccc(S(=O)(=O)c2nc(S(=O)(=O)c3ccccc3)sc2N2CCN(C)CC2)cc1	-85.8*	-0.5%	-66.0%	18.9%	i	-19.5
Cc1ccc(NC2=C(C(=O)c3ccccc3)N(C)S(=O)(=O)c3ccccc32)cc1	-59.9*	-0.1%	-34.4%	-27.6%	-46.7%	-6.5

High-throughput results as filed in PubChem BioAssay.
